# ELG1 DNA repair: qHTS screen for small molecules that inhibit ELG1-dependent DNA repair in human embryonic kidney (HEK293T) cells expressing luciferase-tagged ELG1. HEK293T ELG1-luciferase reporter, luminescence, 16 h; DNA damage induced by 5-fluorouridine. Potency, µM (titrated, usually from 46.1 µM), hits mostly inhibitors. 2.3% of 330,000 active. AID 504467, 2011; further: nearly all actives have a fitted effect of over 55% in size
#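 DMSO vehicle served as the neutral condition. Each well held 2,000 cells given 5-fluorouridine plus compound; after 16 hr at 37 °C/5% CO2, ONE-Glo was added and luciferase measured 30 min later.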
# TDP1 cell noCPT: qHTS for Inhibitors of human tyrosyl-DNA phosphodiesterase 1 (TDP1): qHTS in cells in absence of CPT. DT40 Tdp1-/- hTDP1 cells, no CPT, ATP luminescence, 48 h. Potency, µM (doses to about 46.2 µM), most hits filed as inhibitors. AID 686978, 2013. 15% of 420,000 active; further: nearly all actives have a fitted effect of over 55% in size
#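 Stably hTDP1-transfected Tdp1-null chicken DT40 cells were treated with library compounds minus camptothecin and grown for at least 48 hr at 37 °C, after which cellular ATP was quantified by luminescence.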
# TDP1 cell CPT: qHTS for Inhibitors of human tyrosyl-DNA phosphodiesterase 1 (TDP1): qHTS in cells in presence of CPT; chicken DT40 Tdp1-/-;hTDP1 cells + 20 nM CPT, ATP luminescence, 48 h; AID 686979, 2013; 12% of 420,000 active; Potency, µM (titrated, usually from 46.2 µM), actives largely listed as inhibitors; further: nearly all actives have a fitted effect of over 55% in size
#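 Chicken DT40 Tdp1-/- cells stably complemented with human TDP1 were seeded at 400 cells/well in medium containing 20 nM camptothecin, exposed to pin-transferred compounds, and grown at 37 °C for at least 48 hr. Viability was read as ATP luminescence.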
# IL1B secr inh: qHTS for Inhibitors of Inflammasome Signaling: IL-1-beta AlphaLISA Primary Screen | THP-1 LPS/ATP IL-1B secretion, AlphaLISA, 16 h; hits give low values | activity change, % at 57.5 µM | 4.7% of 360,000 active | AID 743279, 2014; in the data active means activity change below about -50%; inconclusive means mostly about -30% to -49%
#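 Secreted IL-1B measured by AlphaLISA bead assay after 16 h compound exposure of THP-1 cells; compounds (final up to 57.5 uM) added 1 h before LPS (250 ng/mL) and ATP (1.25 mM) stimulation; lower signal means less secretion.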
# HT1080-NT tox: qHTS for induction of synthetic lethality in tumor cells producing 2HG: qHTS for the HT-1080-NT fibrosarcoma cell line | HT-1080-NT fibrosarcoma viability, CellTiter-Glo ATP luminescence, 48 h | Potency, µM (top dose mostly 46.1 µM), hits mostly cytotoxic | 1.6% of 360,000 active;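 further: NT is the 2HG producing partner of a matched IDH1 knockdown line; nearly all actives have a fitted effect of over 55% in size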
#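 A 48-hour cytotoxicity screen used HT-1080-NT cells plated 2 hours before compound delivery. ATP-based CellTiter-Glo luminescence measured viability, normalized to DMSO and no-cell controls.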
# HT1080 IDH1KD tx: qHTS for induction of synthetic lethality in tumor cells producing 2HG: qHTS for the HT-1080-IDH1KD cell line. HT-1080 IDH1 knockdown viability, ATP luminescence, 48 h. Potency, µM (highest dose often 46.1 µM), most hits filed as cytotoxic. 2% of 360,000 active. AID 686971, 2013
#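 Using the IDH1-knockdown HT-1080 line run in the same batch and compound series as the NT line, viability after 48 h at 37 °C was determined by CellTiter-Glo luminescence and expressed as % activity.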
# A number is an active result; 0 = inactive; ? = inconclusive; - = not tested or not shown; ! = not active in a repeat. The list is not random: actives were taken first. Their share in the collection is about 19%. Unless noted, the call rests on the fitted dose curve; in most records, active means well fitted curve in the direction sought with a large enough effect; inconclusive means small, poorly fitted or top-dose-only effect, or another doubt; inactive means no such curve, though single readings can be large; an effect the other way counts as inactive or inconclusive.
SMILES,ELG1 DNA repair,TDP1 cell noCPT,TDP1 cell CPT,IL1B secr inh,HT1080-NT tox,HT1080 IDH1KD tx
CCOC(=O)C1(CCOc2ccccc2)CCN(Cc2cccc(OCCO)c2)CC1,?,?,?,0,0,0
COc1cc(OC)cc(C(=O)Nc2nc3ccccc3[nH]2)c1,?,29.1µM,20.6µM,0,0,0
COc1ccc(C(C)(O)c2nc(-c3ccc4c(c3)OCO4)cs2)cc1 (configuration not stated),-,?,?,0,0,?
CCC(C)[C@H](NC(=O)[C@H](Cc1ccccc1)n1c(=O)[nH]c2ccccc2c1=O)C(=O)NCC1CCC(C(=O)O)CC1 (some centres not stated),?,0,0,0,0,0
Cc1ccc(-c2nnc3c4ccccc4c(C)nn23)cc1S(=O)(=O)N1CCN(CCO)CC1,?,18.4µM,?,?,0,0
Cc1ccc2c(c1)CC(C)N2S(=O)(=O)c1nnc(NC(=O)c2ccccc2F)s1 (configuration not stated),-,0,0,-,-,-
Cc1ccc(CNC(=O)C(CC(C)C)NS(=O)(=O)c2ccc3c(c2)oc(=O)n3C)cc1 (configuration not stated),-,0,0,-,-,-
CCN1CCCc2cc(CN(CCN3CCOCC3)C(=S)Nc3ccccc3OC)ccc21,?,16µM,?,0,0,0
Nc1nc(N)c2c(OCc3ccc(C(F)(F)F)cc3)cccc2n1,-,3.16µM,5.01µM,-,-,-
CCOc1ccc2nc(SC3CC(=O)N(c4ccc(OC)cc4OC)C3=O)sc2c1 (configuration not stated),?,3.26µM,4.61µM,0,?,?
OCC[C@@H]1C[C@@H](O)[C@H](O)[C@]2(CCc3ccccc3CO2)O1,0,0,0,0,0,0
C[C@]12CCC(O)CC1=CCC1C2CC[C@]2(C)/C(=N\NC(N)=S)CCC12 (some centres not stated),0,0,0,0,0,0
COc1ccc(/C=C/C(=O)c2cc(F)ccc2OC(=O)c2ccccc2OC)cc1OC,?,4.6µM,4.1µM,-100,1µM,1.3µM
COC(=O)c1ccc(NC(=O)c2ccc(CN3CCOCC3)cc2)cc1,8.2µM,0,?,0,?,?
Fc1ccccc1CNCCC(Cc1ccccc1)c1ccc2c(c1)OCO2 (configuration not stated),0,?,?,-98,16µM,?
CC(/C=C/C=C/c1ccccc1)=N\NC(=O)c1cccnc1,?,?,0,0,0,0
O=C(Nc1cccc(-c2nnc(-c3ccco3)o2)c1)c1ccccc1,0,?,?,-78,0,0
S=c1[nH]nc(-c2cccs2)n1C1CCCCC1,0,0,0,0,0,0
O=C(Nc1cccc(C(F)(F)F)c1)Nc1cccs1,-,21µM,?,-,-,-
CCNC(=S)N(CCc1c(C)[nH]c2ccc(C)cc12)Cc1cccnc1,0,29µM,?,0,0,0
CC1(C(=O)NS(=O)(=O)c2cccc(C#N)c2)CCN1C(=O)Cc1cc(F)ccc1F (configuration not stated),-,0,0,0,0,0
CC(=O)c1cccc(NC(=O)COC(=O)c2ccc(S(C)(=O)=O)c([N+](=O)[O-])c2)c1,?,10µM,6.31µM,-89.3,?,?
COc1ccc(C(=O)C(=NN)c2ccccc2)cc1,-,0,0,0,0,0
Cc1ccc(NS(=O)(=O)c2ccc3c(c2)c(=O)n(C)c(=O)n3C)cc1F,?,16µM,15µM,?,16µM,?
CCN(CC)CCCNC(=O)CSc1nc2nc(C)c(Cc3ccccc3C)c(C)n2n1,-,0,0,-,-,-
SMILES,ELG1 DNA repair,TDP1 cell noCPT,TDP1 cell CPT,IL1B secr inh,HT1080-NT tox,HT1080 IDH1KD tx
COc1ccc(/C=C2\SC(=O)N(CCNC(=O)Cn3cnnn3)C2=O)cc1,?,0,0,0,0,0
CN1/C(=C/C=C(/C#N)C(N)=O)C(C)(C)c2ccccc21,0,3.26µM,2.59µM,0,5.8µM,5.8µM
Oc1ccc(/C=N/NC(=S)N/N=C/c2ccc(O)cc2)cc1,0,?,?,0,?,?
COC(=O)C1=CN(c2ccc(F)cc2)C(N)=C(C#N)C1c1ccccc1 (configuration not stated),-,21µM,?,0,0,?
Cc1ccc(-c2cc(C(=O)Nc3cc(C(=O)O)ccc3C)c3ccccc3n2)cc1,?,?,0,0,0,0
CC(=O)Nc1nc(-c2ccc(Br)s2)cs1,0,0,0,0,0,0
O=C(CN(C(=O)CNC(=O)c1ccco1)c1ccccc1F)NC1CCCCC1,0,0,0,0,0,0
CCCOC(=O)c1cccc(NC(=O)c2c(-c3ccccc3Cl)noc2C)c1,-,7.3µM,7.3µM,-,-,-
O=S(=O)(c1ccccc1)c1nc(-c2cccs2)oc1NCc1cccnc1,?,0,0,0,0,0
CC(C)(C)OC(=O)NC1CC2CCCC(C1)N2Cc1ccccc1 (configuration not stated),0,0,0,0,0,0
Cc1ccc(NC(=O)C(Nc2ccccc2)c2ccccc2)cc1 (configuration not stated),0,0,0,0,0,0
CC(C)n1c(N2CCN(C(=O)c3cccs3)CC2)nc2ccccc21,0,23µM,?,0,0,0
Cc1ccc(NC(=O)c2cc3c(s2)CCCC3)cc1S(=O)(=O)Nc1ccccc1Cl,23.1µM,23.1µM,16.4µM,0,0,?
CCOc1ccc(S(=O)(=O)N2CCC(C(=O)N3CCN(c4ccccc4F)CC3)CC2)cc1C,?,29µM,23µM,0,0,0
COc1ccc(CN=C(C)c2c(C(F)(F)F)[nH]n(-c3nc4ccccc4s3)c2=O)cc1,?,?,0,0,0,0
O=C(CN(C(=O)CCC(=O)Nc1ccccn1)c1ccc(F)cc1)NCc1ccc(F)cc1,0,?,0,0,0,0
CCOc1ccccc1C(=O)N1CCN(C(c2ccccc2)c2ccccc2)CC1,0,?,?,-83,0,0
CC(=O)Nc1ccc(-c2ccnc3c2CC(C)(C(=O)Nc2cccc(C(F)(F)F)c2)O3)cc1 (configuration not stated),-,?,15µM,-62,?,?
O=C(c1cc(-c2ccccc2)n[nH]1)N1CCN(S(=O)(=O)c2ccccc2)CC1,0,?,?,0,0,0
CC1(C(=O)Nc2ccc3c(c2)OCO3)Cc2c(-c3ccc4c(c3)OCO4)ccnc2O1 (configuration not stated),-,2.31µM,1.84µM,0,?,2.06µM
C=C(C)Cn1c(CCCNC(=O)CCC)nc2ccccc21,0,14.6µM,13µM,0,0,0
O=C1N(c2ccccc2C(F)(F)F)OC1(Cc1ccccc1)c1ccccc1 (configuration not stated),?,?,0,-80,0,0

# High-throughput results deposited in PubChem by National Center for Advancing Translational Sciences (NCATS).
